Measured values taken from PubChem BioAssay (EPA / NIEHS).
Results filed as inconclusive are left out. Calls of active or inactive are those of the source. How the source made its calls, unless noted: active means hit-call score of the fitted dose curve at least 0.9, where 1 is the maximum; inconclusive means response in the unintended direction; inactive means score below 0.9.

Columns and labels:
[1] = TOX21_p53_BLA_p2_viability: Viability Assessment in the Tox21 HCT-116 p53 Agonism Beta-lactamase Assay, Phase 2 (AID 2283591);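 further: actives lower the ATP signal meaning cytotoxicity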
How it was run: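 HCT116 p53-bla cells, 4000/well, dosed after 5 h plating (217-fold dilution of DMSO stocks) and incubated 16 h at 37C. Viability taken as cellular ATP by CellTiter-Glo luminescence after 30 min RT; signal loss marks cytotoxicity.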

[2] = TOX21_p53_BLA_p3_viability: Viability Assessment in the Tox21 HCT-116 p53 Agonism Beta-lactamase Assay, Phase 3 (AID 2283593);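 further: cells exposed to compound for 16 h before reading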
How it was run: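 HCT116 cells, 4000/well, dosed 5 h after plating by pin transfer (217-fold dilution from DMSO stock) and incubated 16 h at 37C, 5% CO2. Viability read as ATP luminescence with CellTiter-Glo after 30 min at room temperature.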

[3] = target: Cellular tumor antigen p53 (Homo sapiens) (UniProt P04637); experiment: TOX21_p53_BLA_p5_ratio: Tox21 HCT-116 p53 Agonism Beta-lactamase Assay, Ratio, Phase 5 (AID 2283599)
Sequence of Cellular tumor antigen p53 (Homo sapiens) (P04637 whole entry, looked up): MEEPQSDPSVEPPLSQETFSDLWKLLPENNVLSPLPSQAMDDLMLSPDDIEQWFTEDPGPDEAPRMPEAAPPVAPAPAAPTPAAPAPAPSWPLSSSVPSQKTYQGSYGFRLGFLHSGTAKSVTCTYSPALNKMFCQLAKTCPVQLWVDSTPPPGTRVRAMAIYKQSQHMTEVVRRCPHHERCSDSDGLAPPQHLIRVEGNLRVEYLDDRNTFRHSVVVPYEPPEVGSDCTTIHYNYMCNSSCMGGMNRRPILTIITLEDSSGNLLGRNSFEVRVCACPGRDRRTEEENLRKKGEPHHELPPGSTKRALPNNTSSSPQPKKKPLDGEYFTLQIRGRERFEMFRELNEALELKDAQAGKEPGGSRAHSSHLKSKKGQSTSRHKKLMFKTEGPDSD
How it was run: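 HCT-116 p53-bla cells (4000/well) plated 5 h, dosed with compound (217-fold DMSO dilution) for 16 h at 37 C; CCF4-AM substrate 2 h at room temperature. Activity is the 460/530 nm emission ratio (405 nm excitation), fitted in gain-of-signal direction versus DMSO.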

[4] = TOX21_p53_BLA_p5_viability: Viability Assessment in the Tox21 HCT-116 p53 Agonism Beta-lactamase Assay, Phase 5 (AID 2283600)
How it was run: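 Decreased CellTiter-Glo luminescence denotes lost viability. Exposure: 16 h at 37C, 5% CO2, with compounds from DMSO stocks diluted 217-fold in wells of 4000 cells.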

PGR (gene 5241) [5] = target: PGR (gene 5241) (UniProt P06401); experiment: TOX21_PR_BLA_Followup_Antagonist_ratio: Tox21 HEK293 Progesterone Receptor (PR) Antagonism Beta-lactamase Follow-Up Assay, Ratio (AID 2283934);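 further: PR-UAS-bla HEK293T cells stimulated with 1 nM R5020 agonist for 16 hr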
Sequence of PGR (gene 5241) (P06401 whole entry, looked up): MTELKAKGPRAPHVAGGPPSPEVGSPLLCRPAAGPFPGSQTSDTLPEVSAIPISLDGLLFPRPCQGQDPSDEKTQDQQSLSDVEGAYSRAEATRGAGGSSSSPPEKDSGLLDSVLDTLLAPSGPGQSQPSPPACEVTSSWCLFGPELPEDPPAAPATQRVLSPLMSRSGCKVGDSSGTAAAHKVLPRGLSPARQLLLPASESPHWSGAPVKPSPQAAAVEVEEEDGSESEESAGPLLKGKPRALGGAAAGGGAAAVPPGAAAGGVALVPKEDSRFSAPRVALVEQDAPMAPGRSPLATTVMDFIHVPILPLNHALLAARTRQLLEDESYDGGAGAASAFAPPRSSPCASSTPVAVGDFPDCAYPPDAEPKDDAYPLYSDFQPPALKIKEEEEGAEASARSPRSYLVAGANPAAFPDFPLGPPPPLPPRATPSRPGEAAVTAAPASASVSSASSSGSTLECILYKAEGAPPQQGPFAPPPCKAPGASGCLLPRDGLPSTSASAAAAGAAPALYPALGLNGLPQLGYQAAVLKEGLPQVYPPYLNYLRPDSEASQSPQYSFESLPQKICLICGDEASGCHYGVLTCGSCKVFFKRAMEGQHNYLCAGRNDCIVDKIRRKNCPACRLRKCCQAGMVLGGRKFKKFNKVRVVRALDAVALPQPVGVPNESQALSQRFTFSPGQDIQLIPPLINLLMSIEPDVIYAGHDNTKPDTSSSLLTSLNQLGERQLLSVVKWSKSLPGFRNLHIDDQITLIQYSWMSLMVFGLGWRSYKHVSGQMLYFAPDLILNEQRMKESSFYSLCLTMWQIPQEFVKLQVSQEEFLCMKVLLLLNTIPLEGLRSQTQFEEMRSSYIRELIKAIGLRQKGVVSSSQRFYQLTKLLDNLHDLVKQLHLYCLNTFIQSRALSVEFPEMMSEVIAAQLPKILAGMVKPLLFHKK
How it was run: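 Cells are plated, rested 6 hr, then dosed with test compound in DMSO and challenged with 1 nM promegestone. After 16 hr incubation, substrate loading for 2 h at room temperature precedes fluorescence reading; viability is measured in the same wells.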

[6] = TOX21_PR_BLA_Followup_Agonist_viability: Viability Assessment in the Tox21 HEK293 Progesterone Receptor (PR) Agonism Beta-lactamase Follow-Up Assay (AID 2283935);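 further: signal loss means lower viability so actives are cytotoxic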
How it was run: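 Cells were plated in medium with 2% charcoal-stripped FBS and rested 6 hr. Compounds in DMSO were then added for 16 hr at 37C, followed by the FRET substrate step and CellTiter-Glo luminescence after 30 min.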

[7] = TOX21_PR_BLA_Followup_Antagonist_viability: Viability Assessment in the Tox21 HEK293 Progesterone Receptor (PR) Antagonism Beta-lactamase Follow-Up Assay (AID 2283936);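 further: cells exposed to compound with R5020 agonist for 16 h; hits lower the luminescence signal meaning cytotoxicity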
How it was run: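 PR-UAS-bla HEK293T cells in medium with 2% charcoal-stripped FBS were treated with compounds plus R5020 for 16 hr at 37C. After the beta-lactamase read, CellTiter-Glo was added to the same wells and luminescence read after 30 min at room temperature.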

PGR (gene 5241) [8] = target: PGR (gene 5241) (UniProt P06401); experiment: TOX21_PR_LUC_Followup_Antagonist: Tox21 HEK293 Progesterone Receptor (PR) Antagonism Luciferase Follow-Up Assay (AID 2283938);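 further: curve fitted upward as signal gain over DMSO baseline despite antagonist label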
How it was run: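 HEK293-PR-A-luc cells, 3,000/well, preincubated 5 h at 37C before compound addition in DMSO; 16 h compound exposure at 37C. ONE-Glo luciferase luminescence read after 30 min at room temperature, fitted relative to DMSO baseline.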

[9] = TOX21_PR_LUC_Followup_Agonist_viability: Viability Assessment in the Tox21 HEK293 Progesterone Receptor (PR) Agonism Luciferase Follow-Up Assay (AID 2283941);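 further: loss of signal means cytotoxicity so actives lower viability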
How it was run: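 Multiplexed viability endpoint of the PR agonist luciferase follow-up: HEK293-PR-A-luc cells treated 16 h at 37C, with viability scored as decrease in CellTiter-Glo ATP signal.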

[10] = target: Cellular tumor antigen p53 (Homo sapiens) (UniProt P04637); experiment: TOX21_p53_BLA_p4_ratio: Tox21 HCT-116 p53 Agonism Beta-lactamase Assay, Ratio, Phase 4 (AID 2283601)
How it was run: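 HCT-116 p53 beta-lactamase reporter cells (4000/well) preincubated 5 h, then compound (217-fold dilution of DMSO stock) for 16 h at 37C. CCF4-AM substrate added 2 h at room temperature; 460/530 nm emission ratio fitted upward versus DMSO.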

[11] = TOX21_p53_BLA_p4_viability: Viability Assessment in the Tox21 HCT-116 p53 Agonism Beta-lactamase Assay, Phase 4 (AID 2283597);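 further: hits lower the luminescence signal meaning cytotoxicity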
How it was run: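 4000 HCT116 cells per well; 5 h attachment; compounds from DMSO, 217-fold dilution; 16 h at 37C. Then CCF4-AM, 2 h RT, followed by CellTiter-Glo, 30 min RT, luminescence. Decrease = cytotoxicity.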

[12] = tested on: Brachyury (BRA) Protein Expression, Deisenroth Lab, TBXT (gene 6862); experiment: CCTE_Deisenroth_DEVTOX-GLR_legacy_Bra: (Legacy) CCTE's DevTox GLR-Endo Assay Evaluation of Brachyury (BRA) Protein Expression, Deisenroth Lab (AID 2284329; active means hit-call score of the fitted dose curve at least 0.9, where 1 is the maximum; inactive means score below 0.9)
How it was run: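 Readout: percent Bra+ cells by high-content fluorescence imaging, Bra+ meaning mean intensity 5x BMAD over pluripotent control median. RUES2-GLR cells dosed twice over 48 h differentiation; DMSO-control median subtracted before concentration-response fitting.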

[13] = CCTE_Deisenroth_DEVTOX-GLR_legacy_CellCount: (Legacy) Viability Assessment in CCTE's DevTox GLR-Endo Assay, Deisenroth Lab (AID 2284331; active means hit-call score of the fitted dose curve at least 0.9, where 1 is the maximum; inactive means score below 0.9); conditions: actives raise or lower the signal
How it was run: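 RUES2-GLR human pluripotent cells were seeded 24 h, then differentiated 48 h with two compound doses at 24 h intervals (10-point, 1 nM - 200 uM). Fixed nuclei were imaged and counted; bidirectional fitting versus 0.2% DMSO.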

[14] = tested on: SRY-box transcription factor 17 (SOX17) Protein Expression, Deisenroth Lab, SOX17 (gene 64321); experiment: CCTE_Deisenroth_DEVTOX-GLR_legacy_Sox17: (Legacy) CCTE's DevTox GLR-Endo Assay Evaluation of SRY-box transcription factor 17 (SOX17) Protein Expression, Deisenroth Lab (AID 2284341; active means hit-call score of the fitted dose curve at least 0.9, where 1 is the maximum; inactive means score below 0.9); conditions: actives raise or lower the signal
How it was run: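 Percent SOX17-positive cells, scored by high-content imaging as mean intensity exceeding pluripotent-control median by 5x BMAD, divided by cell count. Human RUES2-GLR endoderm differentiation, 48 h, two exposures 24 h apart, 1 nM–200 uM; DMSO-referenced bidirectional fitting.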

[15] = tested on: SRY-box transcription factor 2 (SOX2) Protein Expression, Deisenroth Lab, SOX2 (gene 6657); experiment: CCTE_Deisenroth_DEVTOX-GLR_legacy_Sox2: (Legacy) CCTE's DevTox GLR-Endo Assay Evaluation of SRY-box transcription factor 2 (SOX2) Protein Expression, Deisenroth Lab (AID 2284346; active means hit-call score of the fitted dose curve at least 0.9, where 1 is the maximum; inactive means score below 0.9)
How it was run: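 Read-out: fraction of Sox2+ cells by high-content fluorescence imaging of fixed RUES2-GLR cells after 48 h differentiation with two 24 h-spaced exposures. Positivity cutoff 5x BMAD above endoderm control median; 0.2% DMSO median subtracted.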

[16] = tested on: SRY-box transcription factor 2 (SOX2) Protein Expression, Deisenroth Lab, SOX2 (gene 6657); experiment: CCTE_Deisenroth_DEVTOX-GLR_Endo_SOX2: CCTE's DevTox GLR-Endo Assay Evaluation of SRY-box transcription factor 2 (SOX2) Protein Expression, Deisenroth Lab (AID 2284412)
How it was run: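 Endpoint is percent SOX2-positive cells (SOX2+ count/total cells) minus 0.2% DMSO control, from high-content imaging of fixed, nuclear-stained RUES2-GLR cells. Dosing twice at 24 h intervals over 48 h differentiation, 1 nM–200 uM in 10 points.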

[17] = tested on: SRY-box transcription factor 17 (SOX17) Protein Expression, Deisenroth Lab, SOX17 (gene 64321); experiment: CCTE_Deisenroth_DEVTOX-GLR_Endo_SOX17: CCTE's DevTox GLR-Endo Assay Evaluation of SRY-box transcription factor 17 (SOX17) Protein Expression, Deisenroth Lab (AID 2284413; active means hit-call score of the fitted dose curve at least 0.9, where 1 is the maximum; inactive means score below 0.9)
How it was run: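 Human RUES2-GLR cells carrying an inducible fluorescent reporter are differentiated in defined media for 48 h and dosed twice, 24 h apart. After fixation and nuclear staining, imaging yields SOX17+ cell percentage relative to 0.2% DMSO-treated differentiated cells.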

[18] = tested on: Brachyury (BRA) Protein Expression, TBXT (gene 6862); experiment: CCTE_Deisenroth_DEVTOX-GLR_Endo_BRA: CCTE's DevTox GLR-Endo Assay Evaluation of Brachyury (BRA) Protein Expression, Deisenroth Lab (AID 2284417; active means hit-call score of the fitted dose curve at least 0.9, where 1 is the maximum; inactive means score below 0.9)
How it was run: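 Endpoint is the fraction of BRA reporter-positive cells over total nuclei, corrected by subtracting the 0.2% DMSO value. Chemicals (1 nM - 200 uM, 10 points) were dosed twice during 48 h differentiation of RUES2-GLR cells, read by imaging.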

[19] = CCTE_Deisenroth_DEVTOX-GLR_Endo_CellCount: Viability Assessment in CCTE's DevTox GLR-Endo Assay, Deisenroth Lab (AID 2284420; active means hit-call score of the fitted dose curve at least 0.9, where 1 is the maximum; inactive means score below 0.9)
How it was run: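 RUES2-GLR pluripotent cells seeded 24 h, then differentiated 48 h in defined media with two chemical exposures 24 h apart. Nuclei counted by high-content imaging; 10-point 1 nM–200 uM series; percent change versus 0.2% DMSO.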

[20] = tested on: SRY-box transcription factor 2 (SOX2) Protein Expression, Deisenroth Lab, SOX2 (gene 6657); experiment: CCTE_Deisenroth_DEVTOX-GLR_Pluri_SOX2: CCTE's DevTox GLR-Pluri Assay Evaluation of SRY-box transcription factor 2 (SOX2) Protein Expression, Deisenroth Lab (AID 2284428; active means hit-call score of the fitted dose curve at least 0.9, where 1 is the maximum; inactive means score below 0.9)
How it was run: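 RUES2-GLR human pluripotent cells, two exposures 24 h apart over 48 h differentiation; 10-point series 1 nM - 200 uM. High-content imaging gives SOX2+ cells divided by cell count, reported as percent change versus 0.2% DMSO.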

[21] = tested on: Brachyury (BRA) Protein Expression, Deisenroth Lab, TBXT (gene 6862); experiment: CCTE_Deisenroth_DEVTOX-GLR_Pluri_BRA: CCTE's DevTox GLR-Pluri Assay Evaluation of Brachyury (BRA) Protein Expression, Deisenroth Lab (AID 2284429)
How it was run: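 RUES2-GLR reporter line; 48 h mesoderm differentiation; two exposures, 24 h apart; 1 nM - 200 uM, 10 points; nuclear stain, high-content imaging, 5 fields/well; endpoint = %BRA+ cells of total count minus 0.2% DMSO; n=4.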

[22] = CCTE_Deisenroth_DEVTOX-GLR_Pluri_CellCount: Viability Assessment in CCTE's DevTox GLR-Pluri Assay Evaluation of Total Cell Counts, Deisenroth Lab (AID 2284430; active means hit-call score of the fitted dose curve at least 0.9, where 1 is the maximum; inactive means score below 0.9)
How it was run: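 Cytotoxicity readout: fluorescent nuclei counts by high-content imaging, expressed as percent change relative to 0.2% DMSO. Human RUES2-GLR pluripotent line differentiated 48 h, dosed twice at 24-h intervals across 1 nM - 200 uM (10 points).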

O=S(=O)(Oc1ccc(Cl)cc1)c1ccccc1
outcome [1]: inactive
outcome [2]: inactive
outcome [3]: inactive
outcome [4]: inactive
AC50 (PGR (gene 5241) [5]): 59.9 µM (active)
outcome [6]: inactive
outcome [7]: inactive
outcome (PGR (gene 5241) [8]): inactive
outcome [9]: inactive

Cc1ccc(N(CCO)CCO)cc1
outcome [1]: inactive
outcome [2]: inactive
outcome [3]: inactive
outcome [4]: inactive
outcome [10]: inactive

O=C(O)CCC(=O)Nc1ccc(S(=O)(=O)Nc2nccs2)cc1
outcome [1]: inactive
outcome [2]: inactive
outcome [3]: inactive
outcome [4]: inactive
outcome [10]: inactive

CC1(C)S[C@@H]2[C@H](NC(=O)C(c3ccccc3)S(=O)(=O)O)C(=O)N2[C@H]1C(=O)O (some centres not stated)
outcome [1]: inactive
outcome [2]: inactive
outcome [11]: inactive
outcome [10]: inactive

C[N+]1(CCCCC[N+]2(C)CCCC2)CCCC1
outcome [1]: inactive
outcome [2]: inactive
outcome [3]: inactive
outcome [10]: inactive

CCCCCN=C(N)N/N=C/c1c[nH]c2ccc(OC)cc12
outcome [1]: inactive
outcome [2]: inactive
outcome [11]: inactive
outcome [10]: inactive
outcome [12]: inactive
AC50 [13]: 5.09 µM (active)
AC50 [14]: 5.47 µM (active)
outcome [15]: inactive
AC50 [16]: 100 µM (active)
AC50 [17]: 5.27 µM (active)
AC50 [18]: 143 µM (active)
AC50 [19]: 5.15 µM (active)
AC50 [20]: 7.76 µM (active)
AC50 [21]: 5.27 µM (active)
AC50 [22]: 7.83 µM (active)

O=c1[nH][nH]c(=O)c2cc([N+](=O)[O-])ccc12
outcome [1]: inactive
outcome [2]: inactive
outcome [11]: inactive
outcome [4]: inactive

O=C1OCCO1
outcome [1]: inactive
outcome [2]: inactive
outcome [3]: inactive
outcome [4]: inactive

CC1(C)[C@H]2CC[C@](C)(C2)[C@H]1O
outcome [1]: inactive
outcome [2]: inactive
outcome [11]: inactive
outcome [10]: inactive

CC(=O)c1ccc(OCC(=O)N2CCCCC2)cc1
outcome [1]: inactive
outcome [2]: inactive
outcome [3]: inactive
outcome [4]: inactive
outcome [10]: inactive

CC(C)Nc1cccnc1N1CCN(C(=O)c2cc3cc(NS(C)(=O)=O)ccc3[nH]2)CC1
outcome [1]: inactive
outcome [2]: inactive
outcome [11]: inactive
outcome [4]: inactive
outcome [10]: inactive

c1cc(CN2CCCCC2)cc(OCCCNc2nc3ccccc3s2)c1
outcome [1]: inactive
outcome [2]: inactive
outcome [11]: inactive
outcome [4]: inactive

CCOCCOCCOC(C)=O
outcome [1]: inactive
outcome [2]: inactive
outcome [3]: inactive
outcome [4]: inactive
outcome [10]: inactive

CCN(CCCCOC(=O)c1ccc(OC)c(OC)c1)C(C)Cc1ccc(OC)cc1 (configuration not stated)
outcome [1]: inactive
outcome [2]: inactive
outcome [11]: inactive
outcome [10]: inactive
